This is a sample that favours compounds with a hit; in the whole collection about 3.8% have one here.
Nrf2 block – Nrf2 pathway inhibition | 2.1% of 360,000 active | AID 504444 | Potency, µM (top dose mostly 46 µM), most hits filed as inhibitors | A549 ARE-Fluc reporter, luciferase luminescence, 18-24 h; also: nearly all actives have a fitted effect of over 60% in size
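Nrf2 activity is the BugLite luminescence, read 15 min after reagent at room temperature, following CellTiter-Fluor cytotoxicity readout (30 min, 37C). Compound titrations were applied for 18-24 h to 5000 A549 ARE_Fluc cells/well in 5% FBS OPTI-MEM.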
ATXN2 expr inh – inhibitors of ATXN2 expression; HEK-293 ATXN2-luciferase reporter, luminescence, 24 h; Potency, µM (series often up to 57 µM), hits mostly inhibitors; 0.72% of 360,000 active; AID 1745845; also: nearly all actives have a fitted effect of over 55% in size
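ATXN2-luciferase reporter cells (luciferase flanked by upstream and downstream ATXN2 gene portions) were treated 24 h at 37 °C with compounds at up to 57 uM. SteadyGlo luminescence gave expression; GF-AFC fluorescence gave viability.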
A549 tox – kills or reduces viability of A549 cells in Nrf2 counter-screen; Potency, µM (series often up to 46 µM), usual class: inhibitors; AID 504648; A549 ARE-Fluc cells, CellTiter-Fluor viability, 18-24 h; 0.16% of 390,000 active
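A549 ARE_Fluc cells in 5% FBS OPTI-MEM were exposed to compounds in concentration-response for 18-24 h at 37 deg C. Viability was read by CellTiter-Fluor fluorescence (Ex 405/Em 525) after 30 min, before the luciferase read.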
ATXN viability – cell viability loss in ATXN counter-screen; S2 cells (HEK-293 line with an ATXN2-luciferase reporter) viability, CellTiter-Fluor protease fluorescence, 24 h; Potency, µM (titrated, usually from 56.7 µM), most hits filed as cytotoxic; 0.49% of 400,000 active; also: nearly all actives have a fitted effect of over 40% in size
TGFb SMAD3 inh – TGF-b pathway inhibition; HepG2 CAGA-GFP TGF-b/SMAD3 reporter, GFP fluorescence, 18 h; TGF-beta stimulated, 500 pg/mL final; AID 588855; 1.2% of 410,000 active; Potency, µM (top dose mostly 46.1 µM), most hits filed as inhibitors; also: nearly all actives have a fitted effect of over 65% in size
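Inhibition was scored as loss of TGF-beta-induced (500 pg/mL final, 18 hours, 37 degrees C) GFP in HEPG2 cells carrying a CAGA-GFP reporter, in DMEM with 1% FBS. Well GFP was summed per cell; Activity was normalised to unstimulated and stimulated DMSO wells, then concentration-response fitting.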
HepG2 viability – kills HepG2 cells in TGF-b inhibitor counter-screen; HepG2 CAGA-GFP viability, ATP luminescence, 18 h; Potency, µM (titrated, usually from 46.1 µM), usual class: cytotoxic; 0.76% of 410,000 active; AID 588856
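HepG2 CAGA-GFP cells (1000/well, DMEM with 1% FBS) received compound, then TGF-beta at 500 pg/mL final, and were incubated 18 hours at 37 degrees C. Viability was read by CellTiter-Glo luminescence. Media-only wells were set as complete cell-killing and DMSO as no toxicity.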
Large screens that a line does not name were inactive. Calls follow the shape of the dose curve; as a rule, active = well fitted curve in the direction sought with a large enough effect; inconclusive = small, poorly fitted or top-dose-only effect, or another doubt; inactive = no such curve, though single readings can be large; an effect the other way counts as inactive or inconclusive.

CCOc1ccc(NC(=O)Nc2cccn(Cc3ccccc3)c2=O)cc1	Nrf2 block 9.2µM, A549 tox inconclusive, ATXN viability inconclusive
COc1ccccc1NC(=O)C(Cc1ccccc1)NS(=O)(=O)c1ccc2c(c1)c(=O)n(C)c(=O)n2C (stereo unspecified)	ATXN viability inconclusive, TGFb SMAD3 inh inconclusive
COC(=O)c1cc2c(cc1NC(=O)c1cnn(-c3ccc(C)cc3)c1-n1cccc1)OCO2	TGFb SMAD3 inh inconclusive (no result: ATXN2 expr inh, ATXN viability)
NC(Cc1ccc(F)cc1)c1csc(Nc2ccc(C(=O)c3ccccc3)cc2)n1 (stereo unspecified)	ATXN2 expr inh inconclusive, TGFb SMAD3 inh 11.2µM, HepG2 viability 12.6µM (no result: Nrf2 block, A549 tox, ATXN viability)
COc1ccc(CN2CC(=O)N(c3ccc(C)cc3C)C2=S)cc1OC	Nrf2 block 13µM
O=C1/C(=C/c2ccccc2F)SC(=S)N1CCC(=O)N1CCCCC1CCO (stereo unspecified)	Nrf2 block inconclusive, A549 tox inconclusive, ATXN viability inconclusive, TGFb SMAD3 inh inconclusive
COc1cccc(-c2csc(N3CCN(C(=S)Nc4cccc(Cl)c4)CC3)n2)c1	Nrf2 block 18µM, ATXN2 expr inh inconclusive, ATXN viability inconclusive, TGFb SMAD3 inh inconclusive
O=[N+]([O-])C(/C=C(\Cl)[N+](=O)[O-])=C1N(Cc2ccc(Cl)nc2)CCN1Cc1ccc(Cl)nc1	TGFb SMAD3 inh inconclusive, HepG2 viability 20µM
O=C(COC(=O)c1cccc2c1C(=O)c1ccccc1C2=O)NC1CCCCC1	Nrf2 block inconclusive, TGFb SMAD3 inh inconclusive
CCN1CCCC1CNC(=O)c1cnn(-c2nccc(-c3cccs3)n2)c1C1CC1 (stereo unspecified)	none (no result: Nrf2 block, ATXN2 expr inh, A549 tox, TGFb SMAD3 inh, HepG2 viability)
Cc1oc(-c2ccccc2F)nc1CSCC(=O)NC1CCCC1	Nrf2 block 18.4µM
COc1ccc(N=C2SCC(=O)N2CCc2ccc(OC)c(OC)c2)cc1	Nrf2 block inconclusive
Cc1oc(-c2ccccc2Cl)nc1CSCC(=O)NC1CC1	none
CCOc1ccc(S(=O)(=O)NCc2cccnc2)cc1NC(=O)c1ccccc1F	none
CC(=O)Nc1ccc(Nc2nc(-c3sc(NC(C)=O)nc3C)cs2)cc1	ATXN viability inconclusive
Cc1ccccc1-n1nc(CSc2nc3ccccc3[nH]2)c(-c2ccccc2)c1N	Nrf2 block 23.1µM, TGFb SMAD3 inh inconclusive
Clc1nccnc1N/N=C/c1ccc(Br)cc1	Nrf2 block inconclusive, HepG2 viability 13µM
COc1cccc(Cn2c(=O)n(-c3ccccc3C)c(=O)c3c2c2cc(C)ccc2n3C)c1	Nrf2 block inconclusive
CCC(=O)c1cn(CC(=O)Nc2cccc(C)c2C)c2ccccc12	none
CCOc1ccc(NC(=O)CN(C)C(=O)CCCOc2ccc(Cl)c(C)c2)cc1OCC	Nrf2 block 20.6µM, A549 tox inconclusive
Cc1cc(-n2c(C)cc(C(=O)CN3C(=O)C(=O)N(C)C3=O)c2C)no1	none (no result: ATXN2 expr inh)
CC(C)[C@H](NC(=O)c1ccccc1F)C(=O)NC1CCCCCCC1	none
CC[n+]1ccnc2ccccc21	TGFb SMAD3 inh 3.2µM, HepG2 viability 3.5µM (no result: Nrf2 block, ATXN2 expr inh, A549 tox, ATXN viability)
Clc1ccc(/C=C/c2ncc3ccccn23)cc1	Nrf2 block inconclusive (no result: ATXN viability)
FC(F)(F)c1nc(N2CCCC2)ncc1-c1nnnn1-c1ccc(Cl)cc1	Nrf2 block 13µM, TGFb SMAD3 inh inconclusive
NS(=O)(=O)c1cccc2cccnc12	none
COc1cccc(Cc2nc3ccccc3nc2SCC(=O)N2CCCCC2C)c1 (stereo unspecified)	ATXN2 expr inh inconclusive, ATXN viability inconclusive, TGFb SMAD3 inh 11µM (no result: Nrf2 block)
COc1ccc(NC(=O)Nc2cccc3c2O[C@H](CN(C)C(=O)Nc2c(C)noc2C)[C@@H](C)CN([C@H](C)CO)C3=O)cc1	none
O=[N+]([O-])c1ccc(N2CCN(S(=O)(=O)c3ccccc3)CC2)cc1	Nrf2 block inconclusive
C/C=C(/C)C(=O)OC1CC(C)(C)C[C@H]2C3=CC[C@@H]4[C@@]5(C)CCC(O[C@@H]6O[C@@H](C(=O)O)[C@@H](O)C(O[C@@H]7OC[C@H](O)[C@@H](O)[C@@H]7O[C@@H]7OC(CO)C(O)[C@@H](O)[C@@H]7O)C6O[C@@H]6OC(CO)C(O)C(O)C6O)[C@@](C)(CO)[C@@H]5CC[C@]4(C)[C@]3(C)CC(O)[C@@]12CO (stereo partly specified)	Nrf2 block inconclusive, A549 tox inconclusive, ATXN viability 32µM, TGFb SMAD3 inh 14µM, HepG2 viability 14µM
N#Cc1ccc(Nc2nc(NCc3ccccc3)nc3ccsc23)cc1	ATXN viability inconclusive (no result: Nrf2 block, A549 tox)
CCOc1ccccc1-c1nc(C(N)=O)c2c(n1)n(-c1ccc3c(c1)OCO3)c(=O)n2C	none (no result: Nrf2 block)
Cc1cccc(NC(=O)CSc2nc(C)c(CC(=O)c3ccc(Br)cc3)c(C)c2C#N)c1C	Nrf2 block inconclusive, ATXN2 expr inh inconclusive, ATXN viability inconclusive, TGFb SMAD3 inh inconclusive
COc1ccc(C(=O)Nc2ccc(C)cn2)c(OC)c1	Nrf2 block inconclusive, ATXN2 expr inh 3.2µM
C=C1[C@@H](O)[C@@H]2O[C@]3(CC[C@H](/C=C/[C@@H](C)[C@@H]4CC(C)=CC5(O[C@H](C[C@@](C)(O)C(=O)OC)CC[C@H]5O)O4)O3)CC[C@H]2O[C@@H]1[C@@H](O)C[C@H](C)[C@H]1OC2(CCCCO2)CC[C@H]1C (stereo partly specified)	Nrf2 block 0.092µM, ATXN2 expr inh inconclusive, A549 tox inconclusive, ATXN viability inconclusive, TGFb SMAD3 inh 0.891µM
COc1ccc(S(=O)(=O)NCc2cccnc2)cc1NC(=O)c1ccccc1	none

Compound activity: PubChem BioAssay, National Center for Advancing Translational Sciences (NCATS)
